# Results filed as inconclusive are left out. The source made the active and inactive calls. Calls follow the shape of the dose curve; as a rule, active = well fitted curve in the direction sought with a large enough effect; inconclusive = small, poorly fitted or top-dose-only effect, or another doubt; inactive = no such curve, though single readings can be large or run the other way.
# Molecular target: Lysosomal acid glucosylceramidase (Homo sapiens) (UniProt P04062)
# Assay: Activators of Human alpha-Glucosidase as a Potential Chaperone Treatment of Pompe Disease: Alpha-Galactosidase Counter Screen
# Details: purified human alpha-galactosidase, 4-MU fluorogenic substrate
# Description: Alpha-glucosidase is responsible for hydrolysis of terminal, non-reducing 1,4-linked alpha-D-glucose residues with release of alpha-D-glucose. It is a lysosomal hydrolase that is required for the degradation of a small percentage (1-3%) of cellular glycogen in human. Deficiency of this enzyme results in glycogen-storage disease type II (GSDII), also referred to as Pompe disease, an autosomal recessive disorder. Structurally normal glycogen is accumulated in lysosomes and cytoplasm in affected patients, primarily in muscle tissues. Excessive glycogen storage within lysosomes may interrupt normal functioning of other organelles and leads to cellular injury. In turn, this leads to enlargement and dysfunction of the entire organ involved (eg, cardiomyopathy and muscle weakness). […]
# This is a fluorogenic enzyme assay with 4-methylumbelliferyl-[…] as the substrate and human alpha-galactosidase as the enzyme preparation. […] 4-methyllumbelliferone, can be excited at 365 nm and emits at 440 nm which can be detected by a standard fluorescence plate reader. […] In the AC50 values were determined from concentration-response data modeled with the standard Hill equation. […] (5) Add 2 ul stop solution (1M NaOH and 1M Glycine mixture, pH 10) (6) Detect the assay plate in a ViewLux plate reader (PerkinElmer) with Ex=365 nm and Em=440nm. […]
smiles,measurement,value
CCCN1CNc2c(c(=O)[nH]c(=S)n2CCc2cccc(Cl)c2Cl)C1,Potency,9.13 µM (active)

# Source: PubChem BioAssay AID540361 (National Center for Advancing Translational Sciences (NCATS), 2011)
